These results are taken from ChEMBL document CHEMBL2218924, “A broad activity screen in support of a chemogenomic map for kinase signalling research and drug discovery” (Biochem J, 2013).

Assay [1] concerns the target Tyrosine-protein kinase SYK (Homo sapiens) (UniProt P43405). As to conditions: at 10 µM.
The target of assay [2] is T1, Mitogen-activated protein kinase kinase kinase 7 (Homo sapiens) (UniProt O43318).
T1 sequence (whole entry): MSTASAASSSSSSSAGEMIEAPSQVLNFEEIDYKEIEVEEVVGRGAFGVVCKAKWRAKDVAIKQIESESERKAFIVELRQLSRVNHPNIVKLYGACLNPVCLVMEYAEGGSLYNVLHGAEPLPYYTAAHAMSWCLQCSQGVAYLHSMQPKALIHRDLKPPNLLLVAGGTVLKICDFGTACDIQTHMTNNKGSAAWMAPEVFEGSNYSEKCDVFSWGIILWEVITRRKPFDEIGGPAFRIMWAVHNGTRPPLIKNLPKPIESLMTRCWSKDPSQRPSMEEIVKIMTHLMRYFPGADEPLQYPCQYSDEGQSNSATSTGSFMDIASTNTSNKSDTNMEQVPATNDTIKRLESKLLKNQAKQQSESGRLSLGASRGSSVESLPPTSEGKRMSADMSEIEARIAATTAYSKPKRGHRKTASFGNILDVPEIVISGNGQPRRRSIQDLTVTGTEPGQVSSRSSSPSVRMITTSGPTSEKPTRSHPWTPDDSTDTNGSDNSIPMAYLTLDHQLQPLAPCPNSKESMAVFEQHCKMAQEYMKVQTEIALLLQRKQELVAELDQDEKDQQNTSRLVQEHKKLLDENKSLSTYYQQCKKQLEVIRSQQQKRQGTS
The following applies: at 1 µM.

Assay [3] concerns the target T1, Mitogen-activated protein kinase kinase kinase 7 (Homo sapiens). The following applies: at 10 µM.
Assay [4] has as its target T2, Serine/threonine-protein kinase TAO1 (Homo sapiens) (UniProt Q7L7X3).
T2 sequence (whole entry): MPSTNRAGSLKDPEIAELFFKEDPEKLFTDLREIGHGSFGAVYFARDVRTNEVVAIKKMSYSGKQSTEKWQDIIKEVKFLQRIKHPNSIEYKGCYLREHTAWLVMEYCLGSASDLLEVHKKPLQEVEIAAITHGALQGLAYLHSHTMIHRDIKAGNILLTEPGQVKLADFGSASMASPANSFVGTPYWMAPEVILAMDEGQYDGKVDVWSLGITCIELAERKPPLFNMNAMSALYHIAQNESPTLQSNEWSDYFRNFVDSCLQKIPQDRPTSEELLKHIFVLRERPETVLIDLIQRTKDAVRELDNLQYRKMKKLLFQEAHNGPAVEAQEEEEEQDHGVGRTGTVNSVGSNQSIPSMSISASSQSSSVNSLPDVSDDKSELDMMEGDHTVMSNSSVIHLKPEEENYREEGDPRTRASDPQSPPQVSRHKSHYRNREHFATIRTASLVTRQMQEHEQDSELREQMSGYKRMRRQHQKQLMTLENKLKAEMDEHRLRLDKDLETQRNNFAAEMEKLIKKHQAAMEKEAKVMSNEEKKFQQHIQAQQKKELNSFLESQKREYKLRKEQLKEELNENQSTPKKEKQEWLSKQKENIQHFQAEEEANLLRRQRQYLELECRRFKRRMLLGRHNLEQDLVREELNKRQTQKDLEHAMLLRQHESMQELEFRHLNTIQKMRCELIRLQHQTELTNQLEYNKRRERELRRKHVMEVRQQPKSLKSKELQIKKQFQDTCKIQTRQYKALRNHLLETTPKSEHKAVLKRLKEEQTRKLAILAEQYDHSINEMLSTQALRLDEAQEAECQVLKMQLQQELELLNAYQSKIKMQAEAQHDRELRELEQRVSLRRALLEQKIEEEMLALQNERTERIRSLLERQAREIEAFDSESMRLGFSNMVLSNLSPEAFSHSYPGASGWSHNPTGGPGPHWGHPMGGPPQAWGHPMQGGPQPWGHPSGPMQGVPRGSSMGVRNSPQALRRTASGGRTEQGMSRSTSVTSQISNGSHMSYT
As to conditions: at 1 µM.

Assay [5] addresses T2, Serine/threonine-protein kinase TAO1 (Homo sapiens). The following applies: at 10 µM.
Assay [6] has as its target T3, Serine/threonine-protein kinase TAO2 (Homo sapiens) (UniProt Q9UL54).
T3 sequence (whole entry): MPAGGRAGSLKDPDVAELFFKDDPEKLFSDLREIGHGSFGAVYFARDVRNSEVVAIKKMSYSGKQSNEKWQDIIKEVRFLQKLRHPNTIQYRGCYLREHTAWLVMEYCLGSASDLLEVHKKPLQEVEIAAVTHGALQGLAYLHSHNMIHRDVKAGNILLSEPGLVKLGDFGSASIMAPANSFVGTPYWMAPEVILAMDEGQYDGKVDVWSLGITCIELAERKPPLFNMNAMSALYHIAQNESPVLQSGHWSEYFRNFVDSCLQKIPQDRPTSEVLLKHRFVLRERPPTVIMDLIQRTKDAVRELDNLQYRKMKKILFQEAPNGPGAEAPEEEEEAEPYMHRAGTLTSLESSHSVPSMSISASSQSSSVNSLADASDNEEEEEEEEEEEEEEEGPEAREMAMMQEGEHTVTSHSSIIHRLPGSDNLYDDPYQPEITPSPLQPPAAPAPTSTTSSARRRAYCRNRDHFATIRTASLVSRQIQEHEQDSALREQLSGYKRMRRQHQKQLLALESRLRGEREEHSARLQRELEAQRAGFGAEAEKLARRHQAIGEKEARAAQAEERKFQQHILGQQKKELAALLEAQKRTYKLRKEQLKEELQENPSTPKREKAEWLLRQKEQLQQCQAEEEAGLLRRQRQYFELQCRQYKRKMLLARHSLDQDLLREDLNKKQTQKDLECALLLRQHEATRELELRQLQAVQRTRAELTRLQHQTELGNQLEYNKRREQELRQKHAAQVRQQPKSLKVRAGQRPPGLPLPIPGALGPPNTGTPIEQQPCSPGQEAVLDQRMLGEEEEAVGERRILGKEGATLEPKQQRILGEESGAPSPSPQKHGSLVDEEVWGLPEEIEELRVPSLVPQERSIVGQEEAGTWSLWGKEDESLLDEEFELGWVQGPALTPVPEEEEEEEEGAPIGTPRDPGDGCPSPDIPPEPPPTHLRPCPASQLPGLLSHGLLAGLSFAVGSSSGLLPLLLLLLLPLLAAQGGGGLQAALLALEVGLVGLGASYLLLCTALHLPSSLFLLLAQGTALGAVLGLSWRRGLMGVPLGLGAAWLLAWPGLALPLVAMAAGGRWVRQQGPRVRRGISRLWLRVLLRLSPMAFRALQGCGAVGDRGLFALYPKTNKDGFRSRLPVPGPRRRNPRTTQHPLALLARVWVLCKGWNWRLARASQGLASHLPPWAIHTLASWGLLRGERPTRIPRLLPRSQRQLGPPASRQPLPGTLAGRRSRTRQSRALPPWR
The following applies: at 1 µM.

Assay [7] deals with T3, Serine/threonine-protein kinase TAO2 (Homo sapiens). The following applies: at 10 µM.
Assay [8] concerns the target T4, Serine/threonine-protein kinase TAO3 (Homo sapiens) (UniProt Q9H2K8).
T4 sequence (whole entry): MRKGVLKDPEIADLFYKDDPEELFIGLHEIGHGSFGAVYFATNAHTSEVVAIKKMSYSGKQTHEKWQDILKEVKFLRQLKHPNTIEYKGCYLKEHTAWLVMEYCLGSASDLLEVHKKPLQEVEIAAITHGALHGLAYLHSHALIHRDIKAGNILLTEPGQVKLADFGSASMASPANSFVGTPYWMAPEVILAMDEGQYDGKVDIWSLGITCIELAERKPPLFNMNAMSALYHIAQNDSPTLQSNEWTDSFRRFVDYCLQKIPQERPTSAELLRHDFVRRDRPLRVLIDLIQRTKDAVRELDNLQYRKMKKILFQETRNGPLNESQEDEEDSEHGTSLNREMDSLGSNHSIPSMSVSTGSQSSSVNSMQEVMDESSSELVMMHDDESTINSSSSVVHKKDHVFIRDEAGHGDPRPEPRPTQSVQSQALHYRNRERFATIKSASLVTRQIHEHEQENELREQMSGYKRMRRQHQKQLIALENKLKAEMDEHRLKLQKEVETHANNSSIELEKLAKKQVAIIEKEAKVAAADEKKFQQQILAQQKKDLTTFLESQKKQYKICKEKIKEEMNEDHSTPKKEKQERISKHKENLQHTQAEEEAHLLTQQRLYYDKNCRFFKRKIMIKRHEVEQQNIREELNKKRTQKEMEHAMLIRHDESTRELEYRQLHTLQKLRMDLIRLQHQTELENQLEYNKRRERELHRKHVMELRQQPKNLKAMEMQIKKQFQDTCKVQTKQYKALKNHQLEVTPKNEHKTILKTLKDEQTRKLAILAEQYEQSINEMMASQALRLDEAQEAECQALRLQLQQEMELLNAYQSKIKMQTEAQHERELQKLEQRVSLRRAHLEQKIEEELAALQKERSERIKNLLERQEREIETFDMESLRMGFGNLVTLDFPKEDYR
As to conditions: at 1 µM.

Assay [9] deals with T4, Serine/threonine-protein kinase TAO3 (Homo sapiens). The following applies: at 10 µM.

In the case of `O=C(O)/C=C/c1cc(Br)c(Br)c(Br)c1Br`, the residual activity in assay [1] was 84%; in assay [2], 107%; in assay [3], 95%; in [4], 77%; in [5] it was 29%; in assay [6] it was 84%. In addition, the values for the residual activity in assay [7], in [8] and in assay [9] were 68%, 81% and 26%, respectively.
